Measured values as given in PubChem BioAssay (EPA / NIEHS).
Calls of active or inactive are those of the source. The calls were made as follows: active = hit-call score of the fitted dose curve at least 0.9, where 1 is the maximum; inactive = score below 0.9.

Tests used:
Settings in all cases: mRNA level, 48 h; actives raise or lower the signal
[1] = read-out: Cyclin D1 (CCND1), CCND1 (gene 595); assay: LTEA_HepaRG_CCND1: Life Technologies and Expression Analysis (LTEA) Assay for Cyclin D1 (CCND1) using HepaRG (AID 2283451);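 as to AC50: differentiated human HepaRG liver cells in serum-free induction medium; TaqMan qRT-PCR transcript level normalised to ACTB GAPDH and POLR2A housekeeping genes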
In short: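 HepaRG plated 48 h, medium switched to serum-free induction medium, chemicals added in duplicate (top 100 uM, half-log steps, 0.5% DMSO) for 48 h, cells lysed, RNA measured by TaqMan qRT-PCR.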

[2] = read-out: catalase (CAT), CAT (gene 847); assay: LTEA_HepaRG_CAT: Life Technologies and Expression Analysis (LTEA) Assay for catalase (CAT) using HepaRG (AID 2283452)
In short: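 Differentiated HepaRG cells in serum-free induction medium were dosed 48 h in duplicate, eight half-log concentrations from 100 uM in 0.5% DMSO. Transcript measured by TaqMan qRT-PCR, normalised to ACTB/GAPDH/POLR2A, fitted bidirectionally against DMSO.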

[3] = read-out: flavin-containing dimethylaniline monooxygenases 3 (FMO3), FMO3 (gene 2328); assay: LTEA_HepaRG_FMO3: Life Technologies and Expression Analysis (LTEA) Assay for flavin-containing dimethylaniline monooxygenases 3 (FMO3) using HepaRG (AID 2283453);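 as to AC50: differentiated human HepaRG liver cells in serum-free induction medium; FMO3 transcript by TaqMan qRT-PCR normalized to ACTB GAPDH and POLR2A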
In short: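 FMO3 transcript quantified by TaqMan qRT-PCR against three housekeeping genes after 48 h chemical exposure of HepaRG cells. Eight-point half-log series, top 100 uM, 0.5% DMSO vehicle; phenobarbital 1mM induction control; up- or down-regulation fitted.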

[4] = read-out: Cytochrome P450 (CYP1A1), CYP1A1 (gene 1543); assay: LTEA_HepaRG_CYP1A1: Life Technologies and Expression Analysis (LTEA) Assay for Cytochrome P450 (CYP1A1) using HepaRG (AID 2283454)
In short: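 HepaRG, 48 h post-plating switched to serum-free induction medium; 8-pt conc-response (top 100 uM, half-log, 0.5% DMSO), duplicates, 48 h. Lysis in RLT, TaqMan qRT-PCR for CYP1A1; gain or loss vs DMSO.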

[5] = read-out: CFLAR gene, CFLAR (gene 8837); assay: LTEA_HepaRG_CFLAR: Life Technologies and Expression Analysis (LTEA) Assay for CFLAR gene using HepaRG (AID 2283455)
In short: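 Gain- or loss-of-signal changes in CFLAR transcript were fitted bidirectionally relative to 0.5% DMSO. Cells (HepaRG, duplicate wells) were dosed for 48 h across eight half-log concentrations topping at 100 uM; quantitation by TaqMan qRT-PCR.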

[6] = read-out: Forkhead box O1 (FOXO1), FOXO1 (gene 2308); assay: LTEA_HepaRG_FOXO1: Life Technologies and Expression Analysis (LTEA) Assay for Forkhead box O1 (FOXO1) using HepaRG (AID 2283456)
In short: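 Using one lot of HepaRG hepatic cells kept in 0.5% DMSO, the team applied test chemicals in duplicate, half-log dilutions from 100 uM, for 48 h. Expression, normalised to ACTB/GAPDH/POLR2A, was compared with vehicle in either direction.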

[7] = read-out: growth arrest and DNA damage 45 (GADD45A), GADD45A (gene 1647); assay: LTEA_HepaRG_GADD45A: Life Technologies and Expression Analysis (LTEA) Assay for growth arrest and DNA damage 45 (GADD45A) using HepaRG (AID 2283458)
In short: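 GADD45A expression was measured by TaqMan qRT-PCR against three housekeeping genes (ACTB, GAPDH, POLR2A) after 48 h treatment of HepaRG cells. Eight-point half-log series up to 100 uM in 0.5% DMSO, run in duplicate.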

[8] = read-out: Forkhead box O3 (FOXO3), FOXO3 (gene 2309); assay: LTEA_HepaRG_FOXO3: Life Technologies and Expression Analysis (LTEA) Assay for Forkhead box O3 (FOXO3) using HepaRG (AID 2283459)
In short: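 Gene-expression endpoint: FOXO3 transcript level by qRT-PCR in HepaRG cultures treated 48 h with chemicals up to 100 uM (half-log, 0.5% DMSO vehicle).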

[9] = read-out: ABC Transporter (ABCB1), ABCB1 (gene 5243); assay: LTEA_HepaRG_ABCB1: Life Technologies and Expression Analysis (LTEA) Assay for ABC Transporter (ABCB1) using HepaRG (AID 2283460)
In short: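 Human liver HepaRG line treated 48 h with up to 100 uM compound (eight half-log points, 0.5% DMSO); ABCB1 mRNA change fitted bidirectionally against DMSO controls.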

[10] = read-out: growth arrest and DNA damage 45 (GADD45B), GADD45B (gene 4616); assay: LTEA_HepaRG_GADD45B: Life Technologies and Expression Analysis (LTEA) Assay for growth arrest and DNA damage 45 (GADD45B) using HepaRG (AID 2283461)
In short: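 HepaRG, ~100,000 cells/well, 48 h plating; serum-free induction medium; cpd 100 uM top, half-log x8, 0.5% DMSO, duplicate, 48 h; lysis in RLT, RNA isolation, qRT-PCR; norm ACTB/GAPDH/POLR2A; bidirectional fit vs DMSO.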

[11] = read-out: ABC Transporter (ABCC3), ABCC3 (gene 8714); assay: LTEA_HepaRG_ABCC3: Life Technologies and Expression Analysis (LTEA) Assay for ABC Transporter (ABCC3) using HepaRG (AID 2283462)
In short: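 Human HepaRG, 48 h dosing, 8-pt half-log series from 100 uM, 0.5% DMSO vehicle, duplicates. ABCC3 mRNA by TaqMan qRT-PCR, housekeeping-normalized; bidirectional curve fit vs DMSO.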

[12] = read-out: ABC Transporter (ABCB11), ABCB11 (gene 8647); assay: LTEA_HepaRG_ABCB11: Life Technologies and Expression Analysis (LTEA) Assay for ABC Transporter (ABCB11) using HepaRG (AID 2283463)
In short: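 Using HepaRG cultures held in 0.5% DMSO, chemicals were tested at half-log dilutions from 100 uM for 48 h. Induction or suppression of ABCB11 mRNA, normalized to ACTB, GAPDH and POLR2A, was fitted bidirectionally against vehicle.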

[13] = read-out: ABC Transporter (ABCC2), ABCC2 (gene 1244); assay: LTEA_HepaRG_ABCC2: Life Technologies and Expression Analysis (LTEA) Assay for ABC Transporter (ABCC2) using HepaRG (AID 2283464)
In short: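 HepaRG, 48 h post-plating; serum-free induction medium; cpd 8-pt, 100 uM top, half-log, 0.5% DMSO, duplicate, 48 h. Readout: ABCC2 mRNA by qRT-PCR, norm. ACTB/GAPDH/POLR2A. Bidirectional fit vs DMSO baseline.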

[14] = read-out: Broad substrate specificity ATP-binding cassette transporter ABCG2 (Homo sapiens) (UniProt Q9UNQ0); assay: LTEA_HepaRG_ABCG2: Life Technologies and Expression Analysis (LTEA) Assay for ABC Transporter (ABCG2) using HepaRG (AID 2283465)
In short: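 Gene expression of ABCG2 in HepaRG liver cells is quantified by qRT-PCR following 48 h exposure across an eight-point series topping at 100 uM. Values come from bidirectional fitting relative to DMSO vehicle.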

[15] = read-out: ATP-citrate lyase (ACLY), ACLY (gene 47); assay: LTEA_HepaRG_ACLY: Life Technologies and Expression Analysis (LTEA) Assay for ATP-citrate lyase (ACLY) using HepaRG (AID 2283466)
In short: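 ACLY expression changes in human HepaRG liver cells are quantified by qRT-PCR after 48 h exposure to test chemicals (maximum 100 uM, half-log steps). Values are fitted in both directions relative to 0.5% DMSO vehicle.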

[16] = read-out: Peroxisomal acyl-coenzyme A oxidase 1 (ACOX1) gene, ACOX1 (gene 51); assay: LTEA_HepaRG_ACOX1: Life Technologies and Expression Analysis (LTEA) Assay for Peroxisomal acyl-coenzyme A oxidase 1 (ACOX1) gene using HepaRG (AID 2283467)
In short: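 Human HepaRG hepatic cultures, 48 h treatment with test chemicals up to 100 uM. ACOX1 expression read by qRT-PCR relative to 0.5% DMSO vehicle.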

[17] = read-out: Alkaline Phosphatase, Placental (ALPP) gene, ALPP (gene 250); assay: LTEA_HepaRG_ALPP: Life Technologies and Expression Analysis (LTEA) Assay for Alkaline Phosphatase, Placental (ALPP) gene using HepaRG (AID 2283468);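 as to AC50: differentiated human HepaRG liver cells in serum-free induction medium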
In short: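 HepaRG, 48 h plating then 48 h dosing, serum-free induction medium, 0.5% DMSO. 8 conc, half-log, max 100 uM, duplicates. Endpoint: ALPP transcript by qRT-PCR, housekeeping-normalized; gain or loss fitted vs DMSO.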

[18] = read-out: Bcl-2 (BAD) gene, BAD (gene 572); assay: LTEA_HepaRG_BAD: Life Technologies and Expression Analysis (LTEA) Assay for Bcl-2 (BAD) gene using HepaRG (AID 2283469)
In short: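 Activity values reflect up- or down-regulation of BAD mRNA in human HepaRG hepatic cells treated 48 h in serum-free medium, with eight-point half-log dosing capped at 100 uM and 0.5% DMSO vehicle.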

[19] = read-out: Bcl-2 (BAX) gene, BAX (gene 581); assay: LTEA_HepaRG_BAX: Life Technologies and Expression Analysis (LTEA) Assay for Bcl-2 (BAX) gene using HepaRG (AID 2283470)
In short: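 Gene expression measured by Fluidigm qRT-PCR with three housekeeping genes for normalisation. HepaRG cells, plated 48 h beforehand, treated 48 h at up to 100 uM (8-point, half-log) in 0.5% DMSO. Bidirectional fitting versus DMSO.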

Measured: AC50

Sequence of Broad substrate specificity ATP-binding cassette transporter ABCG2 (Homo sapiens) (Q9UNQ0 whole entry, looked up): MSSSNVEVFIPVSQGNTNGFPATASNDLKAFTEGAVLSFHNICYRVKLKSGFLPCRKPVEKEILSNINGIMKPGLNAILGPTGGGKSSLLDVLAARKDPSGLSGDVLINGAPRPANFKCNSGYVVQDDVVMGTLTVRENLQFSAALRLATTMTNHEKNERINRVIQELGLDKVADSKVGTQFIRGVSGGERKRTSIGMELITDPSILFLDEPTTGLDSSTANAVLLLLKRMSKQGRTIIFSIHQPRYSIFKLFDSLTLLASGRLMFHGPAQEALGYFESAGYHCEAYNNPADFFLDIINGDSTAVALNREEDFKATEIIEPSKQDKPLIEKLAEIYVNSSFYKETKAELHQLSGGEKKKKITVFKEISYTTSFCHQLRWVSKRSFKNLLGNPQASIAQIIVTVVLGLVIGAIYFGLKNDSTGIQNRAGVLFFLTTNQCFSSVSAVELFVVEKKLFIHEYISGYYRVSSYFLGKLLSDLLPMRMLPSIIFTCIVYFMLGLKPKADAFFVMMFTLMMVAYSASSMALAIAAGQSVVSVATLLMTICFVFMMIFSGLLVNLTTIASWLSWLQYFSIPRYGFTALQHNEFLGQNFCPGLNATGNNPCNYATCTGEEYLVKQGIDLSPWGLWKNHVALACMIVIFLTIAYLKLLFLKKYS

O=c1ccc2ccccc2o1
inactive: [1] | [2] | [3] | [4] | [5] | [6] | [7] | [8] | [9] | [10] | [11] | [12] | [13] | [14] | [15] | [16] | [17] | [18] | [19]

CCOC(=O)O[C@H](C)OC(=O)c1ccc2c(c1)cc(C(=O)NC1CCN(C(C)C)CC1)n2Cc1cc(-c2ccc(Cl)s2)on1
active: [4] 65.2 µM | [17] 16.9 µM
inactive: [1] | [2] | [3] | [5] | [6] | [7] | [8] | [9] | [10] | [11] | [12] | [13] | [14] | [15] | [16] | [18] | [19]

Clc1ccccc1C(c1ccccc1)(c1ccccc1)n1ccnc1
active: [1] 82.1 µM | [2] 21 µM | [3] 96.5 µM | [4] 9.17 µM | [9] 15.8 µM | [11] 78.3 µM | [12] 28.6 µM | [14] 37.5 µM | [15] 8.91 µM | [16] 60 µM | [17] 9.09 µM | [18] 91.3 µM | [19] 12.3 µM
inactive: [5] | [6] | [7] | [8] | [10] | [13]
